Assays:
[1] = system: Schistosoma mansoni schistosomula (LE); assay: XTT viability relative to DMSO control; higher = more viable (less active); conditions: 72 h; 10 µM
Experimental: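 XTT/PMS was then added for a further 24 h (72 h total) and A450 was read. % viability = (sample - heat-killed control)/(DMSO control - heat-killed control) x 100, from duplicate wells in two independent experiments.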

[2] = system: Schistosoma mansoni schistosomula (NMRI); assay: phenotypic severity score (0-4); higher = more antischistosomal effect, active = 2 or more; conditions: 10 µM
[3] = system: Schistosoma mansoni schistosomula (Liberian); assay: drug effect (1 - score/DMSO control score) (fraction); higher = more antischistosomal effect, active = 0.5 or more; extreme values may be limits of the assay; conditions: 10 µM
How it was run: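 Schistosomula of the Liberian strain of Schistosoma mansoni were mechanically transformed from cercariae, pre-incubated for at least 12 h, and placed at 50 per well in flat-bottom 96-well plates with Medium 199 containing 5% FCS. Compounds were tested in duplicate at 10 µM at 37 °C and 5% CO2, alongside wells holding 0.1% DMSO. Parasites were scored visually at 10× after 24, 48 and 72 h on a quarter-point scale running from 3 (normal) to 0 (dead). Drug effect came from the mean test-well score relative to the mean DMSO-well score, with negative values set to zero and plates accepted only when the DMSO wells averaged at least 2.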
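For phenotypic severity score (0-4) in this document: visual microscopic scoring of shape, motility and density changes versus 0.5% DMSO solvent controls, one point per descriptor, degeneracy or death scored 4, mean of duplicate wells.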

| Structure (SMILES) | XTT viability [1] [%] | phenotypic severity score ([2]; 24 h) | phenotypic severity score ([2]; 48 h) | phenotypic severity score ([2]; 72 h) | drug effect ([3]; 24 h) | drug effect ([3]; 48 h) | drug effect ([3]; 72 h) |
| --- | --- | --- | --- | --- | --- | --- | --- |
| O=C(Nc1nnc(-c2ccc(Cl)cc2)o1)c1cccc(C(F)(F)F)c1 | -9.98 | 0 (inactive) | 4 (active) | 4 (active) | 0.0909 (inactive) | 0.25 (inactive) | 0.945 (active) |
| COc1cccc(OCC(=O)c2ccc(Br)cc2)c1 | 101 | 0 (inactive) | 0 (inactive) | 0 (inactive) | 0.182 (inactive) | 0.2 (inactive) | 0.127 (inactive) |
| CCCCCCCCCCCCCCCCOP(=O)([O-])OCC[N+](C)(C)C | 127 | 0 (inactive) | 0 (inactive) | 0 (inactive) | 0.05 (inactive) | 0.243 (inactive) | 0.273 (inactive) |
| CN1CCN(c2cc(-c3ccc(F)cc3)nc(-c3ccncc3)n2)CC1 | 63 | 0 (inactive) | 0 (inactive) | 0 (inactive) | 0.182 (inactive) | 0.35 (inactive) | 0.345 (inactive) |
| N#Cc1nc(-c2ccccc2F)oc1NCCc1ccccc1 | 94 | 0 (inactive) | 0 (inactive) | 0 (inactive) | 0.2 (inactive) | 0.111 (inactive) | 0.125 (inactive) |
| COc1cccc(-c2nc3c(N4CCCC4)cccc3n2CC2CCCN2)n1 (stereo not drawn) | 158 | 4 (active) | 4 (active) | 4 (active) | 0.35 (inactive) | 0.778 (active) | 0.75 (active) |
| CO[C@H]1/C=C/O[C@@]2(C)Oc3c(C)c(O)c4c(O)c(/c(=C/NN5CCN(C)CC5)c(O)c4c3C2=O)=N\C(=O)/C(C)=C\C=C/[C@H](C)[C@H](O)[C@@H](C)[C@@H](O)[C@@H](C)[C@H](OC(C)=O)[C@@H]1C | 116 | 0 (inactive) | 0 (inactive) | 0 (inactive) | 0.0455 (inactive) | 0.05 (inactive) | 0.105 (inactive) |
| CCOC(=O)c1cc(-c2csc(Nc3c(C)cc(C)cc3C)n2)on1 | 95.6 | 1 (inactive) | 1 (inactive) | 0 (inactive) | 0.182 (inactive) | 0.3 (inactive) | 0.291 (inactive) |
| CC1CC1C(=O)NC1CCN(CC2(c3ccccc3)CCCCC2)CC1 (stereo not drawn) | 82.4 | 1 (inactive) | 0 (inactive) | 0 (inactive) | < 0 (inactive) | 0.0811 (inactive) | 0.222 (inactive) |
| COc1ccc(C2CC(c3cccs3)=NN2C(=O)c2ccco2)cc1OC (stereo not drawn) | 65.7 | 0 (inactive) | 0 (inactive) | 0 (inactive) | 0.1 (inactive) | 0.135 (inactive) | 0.167 (inactive) |
| CCCNC(=O)N1CCC2(CC1)CC(=O)c1cc(C)ccc1O2 | 102 | 0 (inactive) | 0 (inactive) | 0 (inactive) | 0.1 (inactive) | 0.15 (inactive) | 0.111 (inactive) |
| CC1(COc2ccc(N3CCC(Oc4ccc(OC(F)(F)F)cc4)CC3)cc2)Cn2cc([N+](=O)[O-])nc2O1 (stereo not drawn) | 110 | 0 (inactive) | 0 (inactive) | 0 (inactive) | 0.158 (inactive) | 0.111 (inactive) | 0.0625 (inactive) |
| CCS(=O)(=O)N(Cc1ccco1)Cc1cc2ccc(C)cc2nc1O | 55.5 | 0 (inactive) | 1 (inactive) | 0 (inactive) | 0.2 (inactive) | 0.333 (inactive) | 0.5 (active) |
| Cc1cc(C)cc(COc2ccc3c(C)c(CCC(=O)O)c(=O)oc3c2C)c1 | 79.3 | 1 (inactive) | 1 (inactive) | 0 (inactive) | 0.136 (inactive) | 0.2 (inactive) | 0.127 (inactive) |
| NC(CC(=O)c1ccc(Cl)cc1Cl)C(Cl)(Cl)Cl (stereo not drawn) | 69.2 | 0 (inactive) | 0 (inactive) | 0 (inactive) | 0.0455 (inactive) | 0.1 (inactive) | 0.158 (inactive) |
| Cc1nc(-c2ccccn2)nc(N2CCC(Cc3ccccc3)C2)c1Cl (stereo not drawn) | -3.46 | 0 (inactive) | 0 (inactive) | 0 (inactive) | 0.15 (inactive) | 0.1 (inactive) | 0.333 (inactive) |
| CC(C)(C)C(=O)N(CCCCCCN1C[C@H](O)[C@@H](O)[C@H](O)[C@H]1CO)C1CCCCCC1 | 122 | 0 (inactive) | 2 (active) | 4 (active) | 0.25 (inactive) | 0.556 (active) | 1 (active) |
| O=C(C1CCN(c2cc(-n3cccc3)ncn2)CC1)N1CCc2ccccc2C1 | 96.4 | 0 (inactive) | 0 (inactive) | 1 (inactive) | 0.05 (inactive) | 0.111 (inactive) | 0.333 (inactive) |
| Brc1c(-c2ccc3c(c2)OCO3)nc2ncccn12 | 99.9 | 0 (inactive) | 0 (inactive) | 0 (inactive) | 0.182 (inactive) | 0.2 (inactive) | 0.127 (inactive) |

From the supplement of paper PMC6805474
